Results: PubChem BioAssay AID1053124 (Broad Institute, 2014)
Results with a measured potency or affinity are listed apart. Active and inactive are the calls of the source.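 The calls were made as follows: active = cell killing whose fitted half-effect concentration is at most twice the top valid dose tested; inconclusive = flat curve with 30 to 70% killing, or a poor fit; inactive = effect in the rising direction, plus the rest.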

experiment: A549 cell cytotoxicity, dose response, cytotoxicity control, ATP luminescence, cherry-pick, set 2 (AID 1053124); details: A549 viability, ATP luminescence (CellTiter-Glo), 72 h; series mostly up to 26 µM; activity change, negative = cytotoxicity: at the top concentration;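 also: 0% = neutral control wells and -100% = mitoxantrone 10 µM positive control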

Row | Structure (SMILES) | activity change, negative = cytotoxicity
1 | CCc1ccccc1S(=O)(=O)Cc1ccc(C(=O)N2CCN(c3ccccc3OC)CC2)o1 | -6.17% (inactive)
2 | CCOC(=O)C1=CN(CC2CCCO2)C=C(C(=O)OCC)C1c1ccccc1C(F)(F)F (stereo not drawn) | -7.49% (inactive)
3 | Cc1oc(/N=C/c2ccc(O)cc2O)c(C#N)c1C | -4.85% (inactive)
4 | O=C(O)[C@@H]1CCCN1S(=O)(=O)c1cccc(S(=O)(=O)N2CCC[C@H]2C(=O)O)c1 | 2.87% (inactive)
5 | Cc1ccc2nc3c(cc(C(=O)NCc4ccccc4)c(=N)n3CCCn3ccnc3)c(=O)n2c1 | -10.2% (inactive)
6 | COc1ccc(C2CC(c3cccs3)=NN2c2nc(C)c(C(C)=O)s2)cc1OC (stereo not drawn) | -26.6% (inactive)
7 | CSc1ccc(Cn2c(C)c(C(=O)NCCC#N)sc2=O)cc1 | 2.6% (inactive)
8 | CCC(C)n1c(=N)c(C#N)cc2c(=O)n3cc(C)ccc3nc21 (stereo not drawn) | 2.88% (inactive)
9 | Cc1cc(=O)oc2cc(OC(=O)c3cncc(Br)c3)ccc12 | -8.82% (inactive)
10 | O=c1[nH]c(Nc2ccccc2Cl)cc2ccccc12 | -5.32% (inactive)
11 | CCCCN(CCCC)CC(O)Cn1c2ccccc2c(=O)c2ccccc21 (stereo not drawn) | -10.9% (inactive)
12 | COC(=O)C1=CN(CC2CCCO2)C=C(C(=O)OC)C1c1cccc(O)c1 (stereo not drawn) | -8.45% (inactive)
13 | Cc1nc2ccc(S(=O)(=O)Nc3ccc(-c4nc5cccnc5s4)cc3)cc2s1 | -2.41% (inactive)
14 | Cc1ccc(C(=O)OCC(=O)Nc2c(C)nn(-c3ccccc3)c2C)c(O)c1 | -3.16% (inactive)
15 | CCOC(=O)C1CCCN(CCCc2ccccc2)C1 (stereo not drawn) | -3.61% (inactive)
16 | CCN1C(=O)c2cccc3c(S(=O)(=O)N(C)C)ccc1c23 | -14.3% (inactive)
17 | CC(=O)c1cc2ccc(O)cc2oc1=O | 2.12% (inactive)
18 | Cn1cnc(S(=O)(=O)Nc2ccc(OC(F)(F)F)cc2)c1 | 0.518% (inactive)
